Assay outcomes deposited in PubChem by National Center for Advancing Translational Sciences (NCATS).
TDP43 rescue: rescues yeast growth from TDP-43 toxicity. TDP-43 expressing yeast growth rescue, BacTiter-Glo, 24 h. hit rate 1.8% among 410,000. AID 652104. Potency, µM (top dose mostly 46.1 µM), usual class: activators; note: nearly all actives have a fitted effect of over 50% in size
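Yeast cells expressing TDP-43 under galactose induction are exposed to compounds for 24 hr at 30 deg C. BacTiter-Glo luminescence measures growth, so protective compounds score as activators.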
Mm-Cpn inhibitor: blocks the Methanococcus maripaludis chaperonin Mm-Cpn; purified Mm-Cpn ATPase, ADP Transcreener TR-FRET; Potency, µM (top dose mostly 76.9 µM), hits mostly inhibitors; hit rate 0.031% among 330,000; note: nearly all actives have a fitted effect of over 80% in size
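Measured: ADP formation by purified Mm-CPN. Conditions: 25 nM protein, 10 uM ATP, Tris pH 7.4 with Mg2+, K+ and DTT, 37°C for 30 min. Detection: Transcreener HTRF after 30 min at room temperature.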
ClpP mod: qHTS Assay for Activators of ClpP; ATP-dependent Clp protease proteolytic subunit (Bacillus subtilis (strain 168)), P80244; purified B. subtilis ClpP, FRET peptide cleavage, 20 min; hit rate 1.9% among 340,000; Potency, µM (titrated, usually from 57.5 µM); active = well fitted falling curve with a large enough effect; inconclusive = small, poorly fitted or top-dose-only effect; inactive = no such curve, though single readings can be large or run the other way; note: the source files actives as falling curves though it sought activators and does not explain the sign; nearly all actives have a fitted effect of over 65% in size
Target sequence (P80244 whole entry, looked up): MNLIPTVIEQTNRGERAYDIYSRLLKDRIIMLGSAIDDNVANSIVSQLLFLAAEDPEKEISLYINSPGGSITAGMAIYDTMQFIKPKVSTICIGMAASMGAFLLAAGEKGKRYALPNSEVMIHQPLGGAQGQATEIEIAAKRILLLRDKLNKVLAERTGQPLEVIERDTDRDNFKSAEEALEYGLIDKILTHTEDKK
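Purified B. subtilis ClpP, 10 microg/mL final in Tris/HCl pH8 with KCl, BSA, glycerol and Tween-20, cleaved an Abz/nitrotyrosine-quenched decapeptide. Fluorescence (ex 320, em 430) was read at 0 and 20 min at room temperature. Delta was normalized to 5.8 microM ADEP and DMSO/no-enzyme controls.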
FUS yeast rescue: rescues growth of FUS-expressing yeast; S. cerevisiae FUS-expressing, growth rescue, OD600, 24 h; Potency, µM (series often up to 76.6 µM), usual class: activators; hit rate 0.24% among 390,000; note: nearly all actives have a fitted effect of over 55% in size
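FUS-expressing yeast, raffinose-pregrown, induced in 2% galactose minimal medium at OD 0.005; compounds in a dilution series, 24hr at 30C. Growth restoration read as absorbance at 600 nm. CP55940 positive control, DMSO negative.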
aSyn yeast inh: inhibitors of alpha-synuclein toxicity in yeast | Yeast expressing alpha-synuclein, growth rescue, BacTiter-Glo, 24 h | hit rate 0.14% among 370,000 | AID 652106 | Potency, µM (doses to about 46.1 µM), usual class: activators; note: nearly all actives have a fitted effect of over 65% in size
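Galactose-induced alpha-syn yeast (OD600=0.02, raffinose-pregrown) + pinned cpd, 24 hr, 30 deg C; growth by BacTiter-Glo luminescence. Growth restoration scores as activation.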
Abeta yeast res: compounds reversing amyloid beta toxicity in yeast | Potency, µM (series often up to 46.1 µM), most hits filed as activators | hit rate 0.063% among 410,000 | yeast expressing A-beta42, growth rescue, OD600, 48 h; response scale: 0% DMSO, 100% iron-clioquinol control; note: nearly all actives have a fitted effect of over 55% in size
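Yeast growth medium received pinned compounds, then yeast cells expressing toxic A-beta were added; plates incubated at 30 C for 48 hr. Growth read as absorbance at 600 nm, normalized to DMSO and equimolar FeCl3 plus clioquinol controls.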
Hits are given with their value; ! = not confirmed by another sample; [ ] = dose if it differs, or a comment. Shown are actives, neighbours in structure and some others; about 3.6% of the full set was active somewhere. Unless noted, calls come from the whole dose curve; as a rule, active = well fitted curve in the direction sought with a large enough effect; inconclusive = small, poorly fitted or top-dose-only effect, or another doubt; inactive = no such curve, though single readings can be large; an effect the other way counts as inactive or inconclusive.

Results for CC(=O)C(C)Oc1ccc2c3c(c(=O)oc2c1C)CCCC3 (stereo not drawn) ?
TDP43 rescue: 20µM; Mm-Cpn inhibitor: inactive; ClpP mod: inactive; FUS yeast rescue: inactive; aSyn yeast inh: inactive; Abeta yeast res: inactive

What do the screens show for `Oc1ccc(-c2sc(Nc3ccccc3)n[n+]2-c2ccc(F)cc2)cc1`?
TDP43 rescue: inactive; Mm-Cpn inhibitor: 40µM; ClpP mod: inactive; FUS yeast rescue: inactive; aSyn yeast inh: inactive; Abeta yeast res: inactive

What do the screens show for `Cc1cc2n(n1)CCCN2C(=O)Nc1ccc(Cl)cc1`?
TDP43 rescue: inactive; ClpP mod: inactive; FUS yeast rescue: inactive; Abeta yeast res: inactive

How did C=CCCC(=O)N[C@H]1CC[C@@]23CCCN2C(=O)CCC[C@H]3[C@H]1C do in these assays?
FUS yeast rescue: inactive

What do the screens show for `COc1ccc2cc(C(c3nnnn3CC3CCCO3)N3CCOCC3)c(=O)[nH]c2c1` (stereo not drawn)?
TDP43 rescue: inactive; Mm-Cpn inhibitor: inactive; ClpP mod: 25µM; FUS yeast rescue: inactive; aSyn yeast inh: inactive; Abeta yeast res: inactive

How did COC(=O)c1c(-c2ccc(SC)cc2)sc2ccc(OC)cc12 do in these assays?
TDP43 rescue: inactive; Mm-Cpn inhibitor: inactive; ClpP mod: inactive; FUS yeast rescue: inactive; aSyn yeast inh: inactive; Abeta yeast res: inactive

How did O=C(Nc1ccccc1Cl)C1CCCN(c2ncnc3c2nc2n3CCCCC2)C1 (stereo not drawn) do in these assays?
TDP43 rescue: 14.1µM; Mm-Cpn inhibitor: inactive; FUS yeast rescue: inactive; aSyn yeast inh: inactive; Abeta yeast res: inactive

How did O=C(CSc1nc2ccccc2n1-c1ccccc1)Nc1ncc(Cl)cc1Cl do in these assays?
TDP43 rescue: 22µM; Mm-Cpn inhibitor: inactive; ClpP mod: inactive; FUS yeast rescue: inactive; aSyn yeast inh: inactive; Abeta yeast res: inactive

What do the screens show for `Cc1ccc(Cn2c(CNC(=O)c3ccccc3Br)nc3cccnc32)cc1`?
TDP43 rescue: 11µM; ClpP mod: inactive; FUS yeast rescue: inactive; Abeta yeast res: inactive

How did Cc1ccc(S(=O)(=O)NCCSc2nnnn2-c2ccc(Cl)c(C(=O)O)c2)cc1 do in these assays?
TDP43 rescue: inactive; ClpP mod: inactive; FUS yeast rescue: inactive; Abeta yeast res: inactive

Results for O=C(NCCN1CCN(C(=O)c2cc3ccccc3oc2=O)CC1)c1cc2ccccc2oc1=O ?
TDP43 rescue: inactive; Mm-Cpn inhibitor: inactive; ClpP mod: inconclusive; FUS yeast rescue: inactive; aSyn yeast inh: inactive; Abeta yeast res: inactive

How did CC1CC2(C)CC(C)C1(COC(=O)Nc1ccccc1)CO2 (stereo not drawn) do in these assays?
TDP43 rescue: 35µM; Mm-Cpn inhibitor: inactive; FUS yeast rescue: inactive; aSyn yeast inh: inactive; Abeta yeast res: inactive

How did COc1cccc(C(O)c2nc(-c3cc(F)cc(F)c3)cs2)c1 (stereo not drawn) do in these assays?
TDP43 rescue: 15.8µM; ClpP mod: inactive; FUS yeast rescue: inactive; aSyn yeast inh: inconclusive; Abeta yeast res: inconclusive

What do the screens show for `Nc1cc(=O)nc(SCC(=O)N(C2CCCCC2)C2CCCCC2)n1-c1ccccc1`?
TDP43 rescue: inactive; Mm-Cpn inhibitor: inactive; ClpP mod: inactive; FUS yeast rescue: 28µM; aSyn yeast inh: inactive; Abeta yeast res: inactive

What do the screens show for `CCOC(=O)C1CCCN(S(=O)(=O)c2csc(C(N)=O)c2)C1` (stereo not drawn)?
TDP43 rescue: inactive; ClpP mod: inactive; FUS yeast rescue: inactive; Abeta yeast res: inactive

Results for CCOC(=O)c1cc(-c2ccccc2)n(CCC(=O)NCCc2ccc(C)cc2)c1C ?
TDP43 rescue: inactive; ClpP mod: inactive; FUS yeast rescue: inactive; Abeta yeast res: inactive

Results for Cc1ccc(NC(=O)CN2C(=O)CCc3cc(S(=O)(=O)N4CCOCC4)ccc32)c(C)c1 ?
TDP43 rescue: inactive; ClpP mod: inactive; FUS yeast rescue: inactive; Abeta yeast res: inactive

How did COc1cc(-c2nc3c(c(C)nn3-c3ccccc3)c3cc(OC)c(OC)cc23)ccc1O do in these assays?
TDP43 rescue: inactive; Mm-Cpn inhibitor: inactive; ClpP mod: 7.94µM; FUS yeast rescue: inactive; aSyn yeast inh: inactive; Abeta yeast res: inactive

How did Clc1ccc(C[n+]2csc3ccccc32)cc1 do in these assays?
TDP43 rescue: 25µM; Mm-Cpn inhibitor: inactive; ClpP mod: inactive; aSyn yeast inh: inactive; Abeta yeast res: inactive

How did CCOCc1nnc(NC(=O)c2ccc3c(c2)OCO3)s1 do in these assays?
TDP43 rescue: inactive; ClpP mod: inactive; FUS yeast rescue: inactive; aSyn yeast inh: inactive; Abeta yeast res: inactive

How did CC(=O)Nc1ccc(NS(=O)(=O)c2cc(-c3cnc(C4CC4)o3)ccc2C)cc1 do in these assays?
TDP43 rescue: inactive; Mm-Cpn inhibitor: inactive; ClpP mod: inactive; FUS yeast rescue: inactive; aSyn yeast inh: inactive; Abeta yeast res: inactive

What do the screens show for `CCCC1C(C#N)=C(N)Oc2cc(C)n(C)c(=O)c21` (stereo not drawn)?
TDP43 rescue: inactive; Mm-Cpn inhibitor: inactive; ClpP mod: 31.6µM; FUS yeast rescue: inactive; aSyn yeast inh: inactive; Abeta yeast res: inactive

How did Cc1ccc2nc(SCC(=O)Nc3ccc(Cl)cc3)nc(=O)n2c1 do in these assays?
TDP43 rescue: inactive; Mm-Cpn inhibitor: inactive; ClpP mod: inactive; FUS yeast rescue: inactive; aSyn yeast inh: inactive; Abeta yeast res: inactive

How did Clc1cccc(OCc2nnc(-c3ccccc3Br)o2)c1 do in these assays?
TDP43 rescue: 18µM; Mm-Cpn inhibitor: inactive; FUS yeast rescue: inactive; aSyn yeast inh: inconclusive; Abeta yeast res: inactive

What do the screens show for `C=C1CCC[C@]2(C)C[C@H]3OC(=O)C(CNC(C)(CO)CO)[C@H]3CC12` (stereo partly drawn)?
TDP43 rescue: inactive; Mm-Cpn inhibitor: inactive; FUS yeast rescue: inactive; aSyn yeast inh: inactive; Abeta yeast res: inactive

Results for COC(=O)c1ccc2nc(NC(=O)C(C)(C)C)sc2c1 ?
TDP43 rescue: inconclusive; Mm-Cpn inhibitor: inactive; FUS yeast rescue: inactive; aSyn yeast inh: inactive; Abeta yeast res: inactive

Results for CCCN1CCOC(CC(=O)Nc2ccc([N+](=O)[O-])cc2)C1=O (stereo not drawn) ?
TDP43 rescue: 20µM; Mm-Cpn inhibitor: inactive; FUS yeast rescue: inactive; aSyn yeast inh: inactive; Abeta yeast res: inactive

What do the screens show for `Oc1c(Br)cc(Br)cc1CNc1cccc2cccnc12`?
TDP43 rescue: 18µM; Mm-Cpn inhibitor: inactive; ClpP mod: inactive; FUS yeast rescue: inactive; aSyn yeast inh: inconclusive; Abeta yeast res: inactive
